# Laboratory results reported in PubChem BioAssay (Tox21).
# Inconclusive results are not listed. A call without a number means that no potency is given here. Calls of active or inactive are those of the source. The call rests on the fitted dose curve; in most records, active means well fitted activation curve with a large enough effect in the signal ratio in the repeat runs (not every such curve was filed as active); inconclusive means weak or mixed curves; inactive means flat fitted curve, though single readings scatter; the % refers to the signal ratio.
# Experiment: p53 small molecule agonists, cell-based qHTS assay (AID 1963582)
# Details: HCT-116 p53RE-bla reporter, beta-lactamase FRET ratio, 16 h; series mostly up to 66 µM
# Text: National Center for Advancing Translational Sciences [NCATS]
# Division of Preclinical Innovation [DPI]
# U.S. Environmental Protection Agency [EPA]
# National Institutes of Environmental Health Sciences [NIEHS]
# National Toxicology Program [NTP]
# U.S. Food and Drug Administration [FDA]
# p53, a tumor suppressor protein, is activated following cellular insult, including DNA damage and other cellular stresses. The activation of p53 regulates cell fate by inducing DNA repair, cell cycle arrest, apoptosis, or cellular senescence. The activation of p53, therefore, is a good indicator of DNA damage and other cellular stresses. […] The activation of the reporter gene under culture conditions can be detected by fluorescence intensity. This cell line was used to screen the Tox21 10K compound library in a 1536-well plate format and to identify agonists that activate the p53 signaling pathway.
# Tox21 Assay Protocol Summary:
# The p53RE-bla cells were dispensed at 4,000 cells/5 ul/well in 1536-well black wall/clear bottom plates using a Multidrop dispenser. After the assay plates were incubated at a 37 C/5% CO2 incubator for 5 hours, 23 nL of compounds dissolved in DMSO, positive controls or DMSO only was transferred to the assay plate by a pin tool. The plates were incubated at 37 C for 16 hours. After 1 uL of LiveBLAzerTM B/G FRET substrate was added using a Flying Reagent Dispenser, the plates were incubated at room temperature for 2 hours, and fluorescence intensity was measured by an Envision plate reader.
# Potency means the concentration at half of the fitted maximal effect.
SMILES,Potency,activation
CCCCCCCC/C=C/CCCOC(C)=O,inactive,–
O=C(CS(=O)Cc1ccco1)NC/C=C\COc1cc(CN2CCCCC2)ccn1 (stereo not given),inactive,–
O=[N+]([O-])C1(Br)COCOC1,inactive,–
C=CC[N+]1([C@H]2C[C@H]3[C@@H]4CC[C@H]5C[C@H](OC(C)=O)[C@@H](N6CCCCC6)C[C@]5(C)[C@H]4CC[C@]3(C)[C@H]2OC(=O)CC)CCCCC1,inactive,–
CCC(C)n1ncn(-c2ccc(N3CCN(c4ccc(OC[C@H]5CO[C@](Cn6cncn6)(c6ccc(Cl)cc6Cl)O5)cc4)CC3)cc2)c1=O (stereo not given in full),inactive,–
CN1CCC[C@@H]1CCO[C@](C)(c1ccccc1)c1ccc(Cl)cc1,inactive,–
Cc1onc(-c2c(Cl)cccc2Cl)c1C(=O)N[C@@H]1C(=O)N2[C@@H]1SC(C)(C)[C@@H]2C(=O)O,inactive,–
COc1cc([N+](=O)[O-])ccc1N,inactive,–
CC(=O)OCC=C(C)C,inactive,–
CCCCC(CC)CN1CN(CC(CC)CCCC)CC(C)(N)C1 (stereo not given),inactive,–
O=C(CCCCCCC(=O)Nc1ccccc1)NO,inactive,–
CC1(O)CSC(C)(O)CS1 (stereo not given),inactive,–
CO[Si](OC)(c1ccccc1)c1ccccc1,inactive,–
CCC(Cl)CCC(Cl)C(Cl)CC(Cl)C(Cl)C(Cl)CCl (stereo not given),inactive,–
CCCCCCCC/C=C/CCCCCCCC1=NCCN1CCO,inactive,–
C=C(C)C(=O)OCCOC(=O)CC(C)=O,inactive,–
CCC(C)(C)c1cc(O)c(C(C)(C)CC)cc1O,inactive,–
CC1=NN(c2ccc(S(=O)(=O)O)cc2)C(=O)C1N=Nc1ccccc1 (stereo not given),inactive,–
COC(=O)[C@]1(C)CCC[C@@]2(C)[C@H]1CC=C1C=C(C(C)C)CC[C@@H]12,inactive,–
CCOCN(C(=O)CS(=O)(=O)O)c1c(C)cccc1CC,inactive,–

SMILES,Potency,activation
Cc1ccc(O)c(C(C)(C)C)c1,inactive,–
CCCN(C1CCN(C(=O)C2CCNCC2)CC1)[C@@H]1CCc2ccc(OC)cc2C1,inactive,–
CCCCO,inactive,–
C=C[Si](OC(C)=O)(OC(C)=O)OC(C)=O,inactive,–
CC/C(C)=N\O[Si](C)(O/N=C(\C)CC)O/N=C(\C)CC,inactive,–
CCCCN(CCCC)CC(O)c1cc(Cl)cc2c1-c1ccc(Cl)cc1/C2=C/c1ccc(Cl)cc1 (stereo not given),inactive,–
Cc1cc(=O)oc2cc(N(C)C)ccc12,32.4 µM (active),–
CCc1ccc(C(c2ccc(CC)cc2)C(Cl)Cl)cc1,inactive,–
CN(C)CC/C=C1\c2ccccc2COc2ccccc21,inactive,–
Cc1ccc([N+](=O)[O-])c(N)c1,inactive,–
C[C@]12CC[C@@H]3c4ccc(O)cc4CC[C@H]3[C@@H]1CC[C@@H]2OC(=O)CCC1CCCC1,inactive,–
CC(C)c1ccccc1N,inactive,–
Cc1cc(NC(=O)C(=O)O)cc(C)c1Oc1ccc(O)c2c1CCC2,inactive,–
CN(C)C(=O)NC1(c2ccccc2)CCN(CCC[C@]2(c3ccc(Cl)c(Cl)c3)CCCN(C(=O)c3ccccc3)C2)CC1,–,-4.21% [at 13.5 µM] (inactive)
CCC(Cl)C(Cl)C(Cl)CC(Cl)C(Cl)C(C)Cl (stereo not given),inactive,–
O=C(O)Cc1cc(I)c(Oc2ccc(O)c(I)c2)c(I)c1,11.5 µM (active),–
O=C(/C=C/c1ccccc1)OCCc1ccccc1,inactive,–
CC(C)(C)CC(C)(C)c1ccc(OCCO)cc1,inactive,–
CCC(C)(CN(C)C)OC(=O)c1ccccc1 (stereo not given),inactive,–
CCCCN(CCCC)C(=S)SSC(=S)N(CCCC)CCCC,inactive,–
